About 79,000 compounds went through this panel and 15% of them were active in at least one assay; those are over-represented in the sample as a whole. Values without a mark were called inactive. Calls of active or inactive are those of the source. Rule as the data show it: active = growth inhibition above about 70%; inactive = the rest.
Key:
[1] = NCI Yeast Anticancer Drug Screen. Data for the rad50 strain (AID 155);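 also: 0% = growth of vehicle-only cultures of the same strain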; settings: S. cerevisiae rad50 strain growth inhibition, hits give high values
Method in brief: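 DNA repair mutant yeast, compound exposure, growth read-out; inhibition is taken relative to vehicle.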

[2] = NCI Yeast Anticancer Drug Screen. Data for the mec2-1 strain (AID 157); settings: S. cerevisiae mec2-1 strain, hits give high values
Method in brief: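 Compounds were applied to mec2-1 yeast cells. Their growth was then compared with that of vehicle-treated cultures to give growth inhibition.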

[3] = NCI Yeast Anticancer Drug Screen. Data for the sgs1 mgt1 strain (AID 161);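 also: 0% = growth of cultures given vehicle only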; settings: S. cerevisiae sgs1 mgt1 strain, hits give high values
Method in brief: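 Growth of a repair-deficient yeast mutant was monitored after compound treatment and expressed as inhibition relative to vehicle-treated cultures.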

[4] = NCI Yeast Anticancer Drug Screen. Data for the cln2 rad14 strain (AID 165);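 also: 0% = growth equal to vehicle treated cultures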; settings: S. cerevisiae cln2 rad14 strain, hits give high values
Method in brief: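 Strain: cln2 rad14 yeast, altered in cell cycle control and DNA damage repair. Read-out: growth inhibition vs vehicle.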

[5] = NCI Yeast Anticancer Drug Screen. Data for the bub3 strain (AID 167); settings: S. cerevisiae bub3 mutant strain, hits give high values
Method in brief: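 In this screen, a yeast mutant lacking normal mitotic checkpoint function is challenged with compound. Relative growth versus vehicle gives the inhibition value.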

[6] = NCI Yeast Anticancer Drug Screen. Data for the mlh1 rad18 strain (AID 175); settings: S. cerevisiae mlh1 rad18 strain growth inhibition, hits give high values
Method in brief: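 A repair-deficient yeast strain is exposed to test compound, and growth is scored relative to vehicle-treated controls.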

[7] = at 5.0 µM (retest, dose inferred, filed as 0.5)
[8] = at 50.0 µM (retest, dose inferred, filed as 5.0)

| Structure (SMILES) | growth inhibition [1, 7] | growth inhibition [1, 8] | growth inhibition ([1]; at 50.0 µM) | growth inhibition [2, 7] | growth inhibition [2, 8] | growth inhibition ([2]; at 50.0 µM) | growth inhibition [3, 7] | growth inhibition [3, 8] | growth inhibition ([3]; at 50.0 µM) | growth inhibition [4, 7] | growth inhibition [4, 8] | growth inhibition ([4]; at 50.0 µM) | growth inhibition [5, 7] | growth inhibition [5, 8] | growth inhibition ([5]; at 50.0 µM) | growth inhibition [6, 7] | growth inhibition [6, 8] | growth inhibition ([6]; at 50.0 µM) |
| --- | --- | --- | --- | --- | --- | --- | --- | --- | --- | --- | --- | --- | --- | --- | --- | --- | --- | --- |
| CCN(CC)CCNc1c2ccccc2nc2cccc([N+](=O)[O-])c12 | 88% (active) | 97% (active) | 68.2% | 95% (active) | 99% (active) | 61.4% | 94% (active) | 99% (active) | 55% | 85% (active) | 98% (active) | 86.5% (active) | 93% (active) | 99% (active) | 2.85% | 92% (active) | 97% (active) | 62.9% |
| CCN(CC)C(=S)Nc1ccc(Cl)cc1 | -144% | 67% | 98.5% (active) | -50% | 49% | 97.7% (active) | -62% | 63% | 97.1% (active) | -85% | 40% | 98.5% (active) | -65% | 45% | 95.2% (active) | -122% | 74% (active) | 97.4% (active) |
| CC(=O)Nc1nc(Cl)c2ncn(C3CC(OC(=O)c4ccc(C)cc4)C(COC(=O)c4ccc(C)cc4)O3)c2n1 (configuration not stated) | -3% | 0% | 53.1% | 0% | 6% | 27.4% | 57% | 3% | 60.1% | -2% | 0% | 63.4% | 0% | -2% | 33.2% | -20% | 0% | 48.6% |
| CCN(C(=O)C(F)(F)F)c1ccc2c(c1)C(=O)c1ccccc1-2 | 0% | 34% | 26.1% | 1% | 12% | -2.65% | -4% | 87% (active) | 42.6% | 0% | 20% | -18.2% | 38% | 70% (active) | 84% (active) | -1% | 60% | 10% |
| COc1cc(C(=O)C2OC2c2ccc(Cl)cc2)c([N+](=O)[O-])cc1OC (configuration not stated) | 25% | 51% | 54% | 22% | 47% | 26.4% | 24% | 61% | 54% | 36% | 57% | 58.5% | 15% | 51% | 36.8% | 36% | 85% (active) | 64.2% |
| CCOC(=O)C(=CCC1NCCc2c1[nH]c1ccccc21)C(=O)OCC (configuration not stated) | 23% | 93% (active) | 91.2% (active) | 29% | 97% (active) | 91.7% (active) | 29% | 63% | 93.5% (active) | 28% | 59% | 92.2% (active) | 30% | 98% (active) | 92.4% (active) | 41% | 97% (active) | 91.6% (active) |
| c1ccc([P+](c2ccccc2)(c2ccccc2)C2CCCC2)cc1 | -18% | 7% | 96.8% (active) | -13% | 15% | 97.5% (active) | -13% | 40% | 97.6% (active) | -3% | -1% | 98.3% (active) | 0% | -1% | 95.5% (active) | 11% | 32% | 98.5% (active) |
| ClCC1CSC2(CCCCC2)O1 (configuration not stated) | 16% | 3% | 21.5% | 10% | -16% | 20.9% | 7% | -8% | 27.1% | 15% | 32% | 13.7% | -13% | -9% | 31.6% | -17% | -23% | 27.5% |
| COc1ccc(OP2(Oc3ccc(OC)cc3)=NP(Oc3ccc(OC)cc3)(Oc3ccc(OC)cc3)=NP(Oc3ccc(OC)cc3)(Oc3ccc(OC)cc3)=NP(Oc3ccc(OC)cc3)(Oc3ccc(OC)cc3)=N2)cc1 | 41% | 2% | 61.3% | 7% | -9% | 65.8% | 71% (active) | 28% | 67.3% | 0% | -13% | 24.1% | 20% | 35% | 54.5% | 17% | -2% | 78.8% (active) |
| CCOC(=O)C(=C=Cc1cccs1)C(=O)c1ccccc1 | 16% | 84% (active) | 87% (active) | -14% | 95% (active) | 90.5% (active) | 3% | 92% (active) | 90.8% (active) | -10% | 91% (active) | 90.7% (active) | -13% | 97% (active) | 89.8% (active) | -10% | 94% (active) | 83.9% (active) |
| O=S(=O)(O)c1ccc2c(c1)C1C(C3C2C2(Cl)C(Cl)=C(Cl)C3(Cl)C2(Cl)Cl)C2(Cl)C(Cl)=C(Cl)C1(Cl)C2(Cl)Cl (configuration not stated) | -7% | 80% (active) | 85.9% (active) | -8% | 94% (active) | 89.9% (active) | -19% | 77% (active) | 81% (active) | 34% | 89% (active) | 83.7% (active) | 21% | 91% (active) | 88.6% (active) | 23% | 93% (active) | 84.4% (active) |
| CCC[C@H]1[C@H](CCC)[C@@]2(OC(=O)C3=C2CCC=C3)[C@]12OC(=O)C1=C2CCC=C1 | -2% | 98% (active) | 87.8% (active) | 2% | 99% (active) | 87.4% (active) | 3% | 98% (active) | 92% (active) | -7% | 99% (active) | 91.7% (active) | 2% | 98% (active) | 89% (active) | 1% | 98% (active) | 89.8% (active) |
| Nc1ccccc1Sc1ccccc1 | 36% | 58% | 83.2% (active) | 26% | 61% | 77.3% (active) | 46% | 66% | 62.5% | 29% | 47% | 83.2% (active) | 37% | 73% (active) | 64.5% | 35% | 78% (active) | 71% (active) |
| CC(C)C1COC(c2ccc3ccccc3c2-c2c(O[Si](C)(C)C(C)(C)C)ccc3ccccc23)=N1 (configuration not stated) | 20% | 20% | 93.2% (active) | 14% | 14% | 92% (active) | 12% | 12% | 92.8% (active) | 13% | 13% | 92.7% (active) | 8% | 8% | 91.3% (active) | 4% | 4% | 91.2% (active) |
| COc1ccc(NC(=O)CCC(=O)C(C)C(=O)c2ccccc2)cc1 (configuration not stated) | 0% | -1% | 59.8% | -1% | 3% | 16.2% | 14% | 0% | 26.8% | -1% | 10% | 49.2% | 0% | 21% | 21.6% | -2% | 6% | 24.3% |
| CN(C)C(=S)/N=c1\ss/c(=N\S(=O)(=O)c2ccccc2)n1-c1ccccc1 | 0% | 0% | 37.6% | -5% | -13% | 51.9% | -2% | 26% | 64.9% | -10% | -21% | 9.6% | -52% | -2% | 29.1% | -1% | 15% | 59.7% |
| N#CCC(=O)N/N=C(/CC1(O)C(=O)Nc2c(Cl)cc(Cl)cc21)c1ccccc1 (configuration not stated) | 2% | 35% | 69.4% | 10% | 43% | 59.6% | -1% | -6% | 71.1% (active) | -7% | 23% | -20% | 3% | 22% | 26.4% | 5% | 16% | 75.2% (active) |
| CC(OC(=O)Nc1cccc(Cl)c1)c1ccccc1 (configuration not stated) | 18% | 99% (active) | 99.2% (active) | 8% | 99% (active) | 99.5% (active) | 12% | 99% (active) | 99.5% (active) | 7% | 99% (active) | 99% (active) | 11% | 99% (active) | 99.7% (active) | 11% | 99% (active) | 99.2% (active) |
| O=C1c2ccccc2C(=O)c2c1ccc(C(=O)O)c2-c1ccc2ccccc2c1 | 5% | 97% (active) | 97.3% (active) | 26% | 98% (active) | 97.8% (active) | 11% | 98% (active) | 97.5% (active) | 13% | 96% (active) | 97.3% (active) | -3% | 98% (active) | 96.2% (active) | 8% | 98% (active) | 97.2% (active) |

— PubChem BioAssay (NCI)
